# Reference: PubChem BioAssay (NCATS)
# Results filed as inconclusive are left out. A number with no mark means an inactive call. Active and inactive are the calls of the source. Calls follow the shape of the dose curve; as a rule, active = well fitted inhibition curve with a large enough effect; inconclusive = small, poorly fitted or top-dose-only effect; inactive = no such curve, though single readings can be large or run the other way.
# Tested on: Zika virus NS2B-NS3 protease (unlinked complex)
# Assay: Primary screen GU Rhodamine qHTS for Zika virus inhibitors: Unlinked NS2B-NS3 protease assay (AID 1347159); also: nearly all actives have a fitted effect of over 60% in size
# Conditions: Recombinant ZIKV NS2B-NS3 protease, Rhodamine110 substrate fluorescence; series mostly up to 107 µM; activity change, negative = inhibition: at the top concentration
# Outline: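 Enzyme 25 nM in Tris-HCl pH 8.0 + 0.01% Tween 20; compounds up to 114 microM, 15 min RT dark; + Rhod110 substrate 1.5 microM; read t0 and 15 min; delta fluorescence → % inhibition → 4-parameter Hill fit.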
# % is scaled to controls: 0 for no effect and ±100 for the full control effect; potency is read from the fitted curve at half-maximal effect.
SMILES,"activity change, negative = inhibition",Potency
CCCNCCc1ccc(NS(=O)(=O)c2ccc(OC(F)(F)F)cc2)cc1,27.1%,
Fc1ccc(-c2nc(-c3ccccc3F)[nH]c2-c2ccncc2)cc1,0%,
CN1CC2CN(c3ccc4oc5ccccc5c(=O)c4c3)CC2C1 (centres undefined),34.8% [at 57.1 µM],
CN(C)CCC(CSc1ccccc1)Nc1ccc(S(=O)(=O)NC(=O)c2ccc(N3CCN(Cc4ccccc4-c4ccc(Cl)cc4)CC3)cc2)cc1[N+](=O)[O-] (centres undefined),,7.94 µM (active)
CCn1c(=O)c(-c2ccc(-c3cncs3)cc2Cl)cc2cnc(Nc3ccc(N4CCN(C)CC4)cc3)nc21,6.46%,
C[C@H](Nc1cc2c(-c3ccc4c(c3)OCO4)noc2cn1)c1ccccc1,-15.9%,
Cn1cc(C2=C(c3coc4ccccc34)C(=O)NC2=O)c2cc(Br)ccc21,,25.1 µM (active)
C[C@@H]1CC[C@@]23CC[C@]4(C)[C@@](C=CC5[C@@]6(C)CC[C@H](O)C(C)(C)C6CC[C@]54C)(OC2=O)C3[C@H]1C (some centres undefined),,6.31 µM (active)
CC(=O)OC1CCC2(C)C(CCC3(C)C2CC=C2C4C(C)C(C)CCC4(C)CCC23C)C1(C)C(=O)O (centres undefined),,3.98 µM (active)
COC1CC(O[C@H]2CC[C@]3(C)C4CC[C@]5(C)C(C6=CC(=O)OC6)=CCC56OC46CC[C@@H]3C2)OC(C)C1O[C@@H]1O[C@H](CO[C@@H]2O[C@H](CO)[C@@H](O)[C@H](O)[C@H]2O)[C@@H](O)[C@H](O)[C@H]1O (some centres undefined),10.6% [at 32.5 µM],
COc1cc2c(c(OC)c1CC=C(C)C)C[C@H](c1ccc(O)c(CC=C(C)C)c1O)CO2,,17.8 µM (active)
COc1cccc(N2CCN(C3=Nc4c(F)cccc4[C@H](CC(=O)O)N3c3cc(C(F)(F)F)ccc3OC)CC2)c1,,25.1 µM (active)
C=CC(C)(C)c1[nH]c2ccccc2c1C[C@@H]1NC(=O)[C@H](C)NC1=O,-15.9%,
COc1ccc(CCc2nc3c(C)c(-c4c(C)noc4C)c(C)cc3n2CCN2CCOCC2)cc1,-24%,
CC1(C)CC[C@]23CO[C@@]4(CCC5[C@@]6(C)CC[C@H](O[C@@H]7OC[C@H](O[C@@H]8O[C@H](CO)[C@@H](O)[C@H](O)[C@H]8O[C@@H]8OC[C@@H](O)[C@H](O)[C@H]8O)[C@H](O)[C@H]7O)[C@@](C)(CO)C6CC[C@@]5(C)[C@]4(C)CC2=O)[C@@H]3C1 (some centres undefined),9.11% [at 32.5 µM],
CNc1cc2[nH]c(=O)n(-c3ccc(NC(=O)NS(=O)(=O)c4ccc(Cl)s4)cc3)c(=O)c2cc1F,-24.4%,
Cc1ccc(C)c(-c2cc(C(F)(F)F)nn2-c2ccc(S(N)(=O)=O)cc2)c1,0%,

SMILES,"activity change, negative = inhibition",Potency
C=C1CCC[C@]2(C)CC/C(=C(/CO)C(=O)OC)C[C@@H]12,,20 µM (active)
COC1C(OC(=O)/C=C/C=C/C=C/C=C/C(=O)O)CCC2(CO2)C1C1(C)OC1CC=C(C)C (centres undefined),,8.91 µM (active)
COC(=O)C(Cc1ccc(OCCn2c(=O)sc3cc(C(=O)c4ccccc4)ccc32)cc1)C(=O)OC,18.5%,
O=c1[nH]c2ccc(C#CCN3CCC(Cc4ccccc4)CC3)cc2[nH]1,-4.84%,
COc1cc(CCc2ccc(OCC=C(C)C)cc2)cc(OC)c1OC,-3.4%,
Cc1cc(OCCCS(C)(=O)=O)cc(C)c1-c1cccc(COc2ccc(C3=CC(=O)NS3=O)cc2)c1 (centres undefined),,3.55 µM (active)
CC(=O)[C@H]1CC[C@H]2[C@@H]3CC=C4C[C@@H](OS(=O)(=O)O)CC[C@]4(C)[C@H]3CC[C@]12C,,17.8 µM (active)
COc1ccc(C2=NC(c3ccc(Cl)cc3)C(c3ccc(Cl)cc3)N2C(=O)N2CCNC(=O)C2)c(OC(C)C)c1 (centres undefined),8.98%,
O=C(O)CSc1cc(NS(=O)(=O)c2ccc(Br)cc2)c2ccccc2c1O,,3.16 µM (active)
CC(=O)C1=C(O)C=C2Oc3c(C(C)=O)c(O)c(C)c(O)c3[C@]2(C)C1=O,,31.6 µM (active)
C=C(C(=O)O)[C@@H]1CC=C(CCC(C)=O)[C@@H](C)CC1,,56.2 µM (active)
NC(=O)C1=CC2C3C=CC2C(OC3=O)O1 (centres undefined),-0.619% [at 171 µM],
C#Cc1cccc(Nc2nc3cc(C(=O)O)ccc3c3cncnc23)c1,,11.2 µM (active)
OC1CCC(Nc2nc(-c3ccccc3)nc3[nH]ccc23)CC1 (centres undefined),57%,
CC/C(C)=C/C(=O)OC1C(OC2(C)CCC3C(C4C(C)CCC42)C3(C)C)OC(C)C(O)C1O (centres undefined),,14.1 µM (active)
C=C(CCC1C(C)(O)CCC2C(C)(C)C(O)CCC12C)C(O)CO (centres undefined),,39.8 µM (active)
O=C(NCCCN1CCC2(CC1)OCc1ccccc12)[C@H]1CCCN1Cc1ccccc1,36.9%,
